Reference: the supplement of paper PMC12494721
Where a name gives a salt, the structure may show the parent alone.

Experiments:
Details in all cases: incubation time: 27 h, anaerobic, 37 °C;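 for the amine columns active = adjusted P below 0.05 in both replicates with a change the same way and a mean fold change under 0.8 or over 1.25; inactive = the rest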
[1] = tested on: Clostridium sporogenes DSM 1664; assay: growth (OD595) fold change vs plate DMSO controls (fold change (ratio)); higher = more growth
Summary of the method: (§1)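 Each value is the mean of 2 biological replicates, and fold changes above 1.5 were set to NA. The underlying readings were taken at 595 nm from shaken anaerobic mGAM cultures in 96-well plates after 27 h at 37 °C. They were blank-subtracted, corrected for compound background using 20 µM compound solutions in water, and converted to OD with a calibration factor of 5. Growth is the fold change relative to the median of the plate DMSO controls.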

Escherichia coli IAI1 [2] = assay: as above
Summary of the method: as §1

[3] = tested on: Klebsiella aerogenes DSM 30053; assay: as above
Summary of the method: as §1

[4] = tested on: Ruminococcus gnavus DSM 108212; assay: as above
Summary of the method: as §1

[5] = tested on: Klebsiella aerogenes DSM 30053; assay: fold change of Histamine concentration vs plate DMSO controls (fold change (ratio)); higher = more amine produced, active = hit call of the paper (significant change in both replicates, either direction)
Summary of the method: (§2)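 Amine values are fold changes relative to DMSO-only wells on the same plate. They derive from 27 h, 37 °C anaerobic mGAM cultures of four gut bacterial strains in 80 µL wells, dosed at 20 µM final, or 50 µM final for sweeteners. Extraction of the whole culture, LC–triple-quadrupole MS in dynamic MRM mode, external calibration curves and within-batch drift correction were used, with 2 biological replicates averaged.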

[6] = tested on: Clostridium sporogenes DSM 1664; assay: fold change of Tryptamine concentration vs plate DMSO controls (fold change (ratio)); higher = more amine produced, active = hit call of the paper (significant change in both replicates, either direction)
Summary of the method: as §2

[7] = tested on: Ruminococcus gnavus DSM 108212; assay: as above
Summary of the method: as §2

Escherichia coli IAI1 [8] = assay: fold change of Putrescine concentration vs plate DMSO controls (fold change (ratio)); higher = more amine produced, active = hit call of the paper (significant change in both replicates, either direction)
Summary of the method: as §2

[9] = tested on: Klebsiella aerogenes DSM 30053; assay: as above
Summary of the method: as §2

Escherichia coli IAI1 [10] = assay: fold change of Cadaverine concentration vs plate DMSO controls (fold change (ratio)); higher = more amine produced, active = hit call of the paper (significant change in both replicates, either direction)
Summary of the method: as §2

[11] = tested on: Klebsiella aerogenes DSM 30053; assay: as above
Summary of the method: as §2

[12] = tested on: Ruminococcus gnavus DSM 108212; assay: fold change of 2-Phenylethylamine concentration vs plate DMSO controls (fold change (ratio)); higher = more amine produced, active = hit call of the paper (significant change in both replicates, either direction)
Summary of the method: as §2

Structure (SMILES)	growth [1]	growth (Escherichia coli IAI1 [2])	growth [3]	growth [4]	fold change of Histamine concentration [5]	fold change of Tryptamine concentration [6]	fold change of Tryptamine concentration [7]	fold change of Putrescine concentration (Escherichia coli IAI1 [8])	fold change of Putrescine concentration [9]	fold change of Cadaverine concentration (Escherichia coli IAI1 [10])	fold change of Cadaverine concentration [11]	fold change of 2-Phenylethylamine concentration [12]
Cc1c(N)c(=O)n(-c2ccccc2)n1C [Ampyrone] (20 µM)	1.01	0.995	0.983	0.854	0.947 (inactive)	1.07 (inactive)	0.901 (inactive)	0.975 (inactive)	0.992 (inactive)	1.03 (inactive)	1.01 (inactive)	0.926 (inactive)
Cc1cccc(C)c1NC(=O)CN1CCN(CCCC(c2ccc(F)cc2)c2ccc(F)cc2)CC1 [Lidoflazine] (20 µM)	0.947	1	1.05	1.22	1.01 (inactive)	1.04 (inactive)	0.863 (inactive)	1.09 (inactive)	1 (inactive)	0.995 (inactive)	0.996 (inactive)	0.906 (inactive)
Cn1cc([S+](C)[O-])c(=O)c2ccc(F)cc21 (stereo not given) [Flosequinan] (20 µM)	0.995	1	1.01	1.06	1.03 (inactive)	0.946 (inactive)	0.958 (inactive)	0.994 (inactive)	1.02 (inactive)	1.04 (inactive)	0.999 (inactive)	0.938 (inactive)
CC1CC(OC(=O)C(O)c2ccccc2)CC(C)(C)C1 (stereo not given) [Cyclandelate] (20 µM)	0.937	1.02	1.04	1.02	0.997 (inactive)	1.04 (inactive)	1.03 (inactive)	0.959 (inactive)	1.02 (inactive)	1.02 (inactive)	1.01 (inactive)	1.03 (inactive)
c1ccc2cc3ccccc3cc2c1 [Anthracene] (20 µM)	1.03	1.04	0.993	0.985	1.03 (inactive)	1.03 (inactive)	1.02 (inactive)	1.01 (inactive)	0.986 (inactive)	0.976 (inactive)	1.02 (inactive)	0.963 (inactive)
C[C@]12CC[C@H]3C(=CCc4cc(O)ccc43)[C@@H]1CCC2=O [Equilin] (20 µM)	0.994	0.964	0.954	1	1.01 (inactive)	1.02 (inactive)	0.996 (inactive)	1.07 (inactive)	0.996 (inactive)	1.03 (inactive)	0.978 (inactive)	0.93 (inactive)
N=C(N)Nc1ccc(C(=O)Oc2ccc3cc(C(=N)N)ccc3c2)cc1 [Nafamostat Mesylate] (20 µM)	1.04	0.933	0.99	0.967	0.92 (inactive)	0.959 (inactive)	0.91 (inactive)	1.04 (inactive)	1.06 (inactive)	1.04 (inactive)	1.01 (inactive)	0.948 (inactive)
O=C1c2cccc3c2[C@H](CCC3)CN1[C@@H]1CN2CCC1CC2 [Palonosetron hydrochloride] (20 µM)	1	1.05	0.978	0.887	1.09 (inactive)	0.963 (inactive)	1.04 (inactive)	1.06 (inactive)	0.996 (inactive)	0.979 (inactive)	0.983 (inactive)	1.04 (inactive)
CC(=O)Nc1nnc(S(N)(=O)=O)s1 [Acetazolamide] (20 µM)	1.04	0.95	1.04	0.746	1.04 (inactive)	0.973 (inactive)	1.02 (inactive)	0.965 (inactive)	1.06 (inactive)	0.971 (inactive)	1.11 (inactive)	1.09 (inactive)
CC(C)(C(=O)c1cccnc1)c1cccnc1 [Metyrapone] (20 µM)	1.01	1.01	1.01	1	1.03 (inactive)	1 (inactive)	1 (inactive)	0.985 (inactive)	1.02 (inactive)	1.01 (inactive)	1 (inactive)	1.01 (inactive)
COc1ccc([C@@H]2Sc3ccccc3N(CCN(C)C)C(=O)[C@@H]2OC(C)=O)cc1 [Diltiazem hydrochloride] (20 µM)	1.13	1.02	0.994	1.01	1.07 (inactive)	1.03 (inactive)	1.01 (inactive)	0.982 (inactive)	1.02 (inactive)	0.985 (inactive)	0.993 (inactive)	0.971 (inactive)
CCN1CCN(Cc2ccc(Nc3ncc(F)c(-c4cc(F)c5nc(C)n(C(C)C)c5c4)n3)nc2)CC1 [Abemaciclib] (20 µM)	0.975	1	1.04	1.19	1.02 (inactive)	1 (inactive)	1 (inactive)	0.983 (inactive)	1.01 (inactive)	1.03 (inactive)	0.993 (inactive)	1.02 (inactive)
CN(C)[C@@H]1C(=O)C(C(=O)NCNCCCC[C@H](N)C(=O)O)=C(O)[C@@]2(O)C(=O)C3=C(O)c4c(O)cccc4[C@@](C)(O)[C@H]3C[C@@H]12 [Lymecycline] (20 µM)	0.746	1.23	0.995	0.941	1.05 (inactive)	0.933 (inactive)	0.996 (inactive)	1.2 (inactive)	1.03 (inactive)	1.11 (inactive)	0.999 (inactive)	1.02 (inactive)
CC(C)(Sc1cc(C(C)(C)C)c(O)c(C(C)(C)C)c1)Sc1cc(C(C)(C)C)c(O)c(C(C)(C)C)c1 [Probucol] (20 µM)	1.03	1.06	1.03	1.15	0.921 (inactive)	1.02 (inactive)	1.01 (inactive)	1.04 (inactive)	0.983 (inactive)	0.921 (inactive)	1.01 (inactive)	1.01 (inactive)
Cn1c(=O)c2nc[nH]c2n(C)c1=O [Theophylline monohydrate] (20 µM)	1.19	1.11	1.04	1.12	0.952 (inactive)	1.1 (inactive)	1.1 (inactive)	1.24 (inactive)	0.957 (inactive)	0.9 (inactive)	1.02 (inactive)	1.15 (inactive)
CCCCN1CCCCC1C(=O)Nc1c(C)cccc1C (stereo not given) [Bupivacaine hydrochloride] (20 µM)	1.13	1.07	1	0.881	0.967 (inactive)	1.02 (inactive)	1.01 (inactive)	1.02 (inactive)	0.995 (inactive)	1.01 (inactive)	1 (inactive)	1.02 (inactive)
CCN(CC)CCOCCOC(=O)C1(c2ccccc2)CCCC1 [Carbetapentane citrate] (20 µM)	1.08	1	0.996	0.743	0.992 (inactive)	1.02 (inactive)	0.995 (inactive)	0.958 (inactive)	0.996 (inactive)	0.988 (inactive)	0.993 (inactive)	0.979 (inactive)
CC1=C(C(=O)O)N2C(=O)[C@@H](NC(=O)[C@H](N)c3ccccc3)[C@H]2SC1 [Cephalexin monohydrate] (20 µM)	0.958	0.985	0.98	0.987	1.03 (inactive)	1.17 (inactive)	1.1 (inactive)	0.911 (inactive)	0.934 (inactive)	0.879 (inactive)	1.01 (inactive)	1.15 (inactive)
CC(=O)N[C@H]1[C@H]([C@H](O)[C@H](O)CO)OC(C(=O)O)=C[C@@H]1NC(=N)N [Zanamivir] (20 µM)	0.953	1.02	0.977	0.992	1.01 (inactive)	1 (inactive)	1.06 (inactive)	0.946 (inactive)	0.962 (inactive)	0.886 (inactive)	0.991 (inactive)	1.09 (inactive)
C[N+]1(CCCCC[N+]2(C)CCCC2)CCCC1 [Pentolinium bitartrate] (20 µM)	0.933	0.986	1.01	0.709	1.06 (inactive)	1.08 (inactive)	0.98 (inactive)	1.03 (inactive)	1.01 (inactive)	0.966 (inactive)	0.999 (inactive)	0.943 (inactive)
COc1ccc(C(=O)NCc2cccnc2)cc1C(=O)NCc1cccnc1 [Picotamide monohydrate] (20 µM)	0.983	0.972	0.998	0.842	1.07 (inactive)	1.06 (inactive)	0.926 (inactive)	0.989 (inactive)	1.05 (inactive)	0.962 (inactive)	1.02 (inactive)	0.866 (inactive)
COc1c(O[C@@H]2O[C@H](CO)[C@@H](O)[C@H](O)[C@H]2O)cc2c(c1OC)-c1ccc(SC)c(=O)cc1[C@@H](NC(C)=O)CC2 [Thiocolchicoside] (20 µM)	0.996	1	0.975	0.686	1.1 (inactive)	1.01 (inactive)	1.02 (inactive)	1.01 (inactive)	1.02 (inactive)	1 (inactive)	0.991 (inactive)	1.01 (inactive)
CN1CCN(CCCN2c3ccccc3Sc3ccc(S(=O)(=O)N(C)C)cc32)CC1 [Thioproperazine dimesylate] (20 µM)	0.886	0.986	1.12	1.15	0.898 (inactive)	1.03 (inactive)	0.963 (inactive)	0.969 (inactive)	0.976 (inactive)	0.99 (inactive)	1.01 (inactive)	1.06 (inactive)
CCN(CC)CCNc1ccc(CO)c2sc3ccccc3c(=O)c12 [Hycanthone] (20 µM)	1.05	1.03	1.03	0.939	0.979 (inactive)	0.791 (active)	0.917 (inactive)	1.01 (inactive)	0.993 (inactive)	0.967 (inactive)	1.01 (inactive)	0.917 (inactive)
CCOc1ccc(NC(=O)CC(C)O)cc1 (stereo not given) [Bucetin] (20 µM)	0.973	0.985	0.995	1.07	0.984 (inactive)	0.999 (inactive)	0.95 (inactive)	0.997 (inactive)	1.01 (inactive)	0.977 (inactive)	0.993 (inactive)	0.936 (inactive)
